The text below walks through data of ChEMBL document CHEMBL1961873, “Compounds: GSK PKIS; Assays: Nanosyn kinase panel” (2012).

One may read the inhibition as the drop in the measured response relative to a control, in per cent.

Experiment [1] deals with Mitogen-activated protein kinase 3 (Homo sapiens) (UniProt P27361). The note with it: at 1 µM.
The target in experiment [2] is SRSF protein kinase 3 (Homo sapiens) (UniProt Q9UPE1). The note with it: at 0.1 µM.
Experiment [3] shares this target. The note with it: at 1 µM.
Experiment [4] concerns the target Mitogen-activated protein kinase 14 (Homo sapiens) (UniProt Q16539). The note with it: at 0.1 µM.
Experiment [5] shares this target. The conditions noted are these: at 1 µM.
The target in experiment [6] is Mitogen-activated protein kinase 11 (Homo sapiens) (UniProt Q15759). The conditions noted are these: at 0.1 µM.
Mitogen-activated protein kinase 11 (Homo sapiens), sequence (Q15759 whole entry): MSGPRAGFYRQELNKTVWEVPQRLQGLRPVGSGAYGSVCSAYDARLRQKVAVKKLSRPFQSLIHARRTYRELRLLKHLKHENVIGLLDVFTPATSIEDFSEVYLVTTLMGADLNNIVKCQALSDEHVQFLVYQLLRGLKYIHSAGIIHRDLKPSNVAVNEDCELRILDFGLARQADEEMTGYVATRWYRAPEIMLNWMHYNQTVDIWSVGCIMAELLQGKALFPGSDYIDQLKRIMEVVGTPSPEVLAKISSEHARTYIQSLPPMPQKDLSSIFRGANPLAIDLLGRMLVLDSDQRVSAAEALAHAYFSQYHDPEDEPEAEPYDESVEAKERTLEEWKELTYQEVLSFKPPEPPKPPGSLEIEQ
For experiment [7] the target is unchanged. The conditions noted are these: at 1 µM.
The target in experiment [8] is T1, Mitogen-activated protein kinase 13 (Homo sapiens) (UniProt O15264).
T1 sequence (whole entry): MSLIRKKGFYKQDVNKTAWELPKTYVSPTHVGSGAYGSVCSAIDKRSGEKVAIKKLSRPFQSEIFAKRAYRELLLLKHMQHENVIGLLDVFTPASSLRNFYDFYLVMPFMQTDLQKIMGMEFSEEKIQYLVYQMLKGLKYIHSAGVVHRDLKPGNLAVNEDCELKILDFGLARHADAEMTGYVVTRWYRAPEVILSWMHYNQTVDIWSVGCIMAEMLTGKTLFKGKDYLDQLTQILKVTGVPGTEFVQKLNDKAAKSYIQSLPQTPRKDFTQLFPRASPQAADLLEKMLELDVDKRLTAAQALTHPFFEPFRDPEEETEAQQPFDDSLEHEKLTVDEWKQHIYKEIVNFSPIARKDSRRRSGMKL
The conditions noted are these: at 0.1 µM.

Experiment [9] deals with T1, Mitogen-activated protein kinase 13 (Homo sapiens). The conditions noted are these: at 1 µM.
The target of experiment [10] is T2, Mitogen-activated protein kinase 12 (Homo sapiens) (UniProt P53778).
T2 sequence (whole entry): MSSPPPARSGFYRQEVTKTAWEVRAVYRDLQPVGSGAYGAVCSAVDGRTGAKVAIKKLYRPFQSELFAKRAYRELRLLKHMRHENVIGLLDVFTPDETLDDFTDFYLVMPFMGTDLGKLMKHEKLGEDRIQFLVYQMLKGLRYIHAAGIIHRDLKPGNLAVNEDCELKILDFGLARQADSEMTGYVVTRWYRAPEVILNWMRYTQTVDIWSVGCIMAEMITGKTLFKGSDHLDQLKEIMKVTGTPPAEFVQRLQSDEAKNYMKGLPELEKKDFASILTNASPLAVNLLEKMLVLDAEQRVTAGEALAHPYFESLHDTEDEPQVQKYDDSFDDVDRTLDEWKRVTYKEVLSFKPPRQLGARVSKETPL
The conditions noted are these: at 0.1 µM.

Experiment [11] concerns the target T2, Mitogen-activated protein kinase 12 (Homo sapiens). The conditions noted are these: at 1 µM.
Experiment [12] has as its target SRSF protein kinase 1 (Homo sapiens) (UniProt Q96SB4). The note with it: at 0.1 µM.
Experiment [13] has the same target. The conditions noted are these: at 1 µM.
The target of experiment [14] is Phosphatidylinositol 4,5-bisphosphate 3-kinase catalytic subunit alpha isoform (Homo sapiens) (UniProt P42336). The conditions noted are these: at 0.1 µM.
Phosphatidylinositol 4,5-bisphosphate 3-kinase catalytic subunit alpha isoform (Homo sapiens), sequence (P42336 whole entry, canonical isoform): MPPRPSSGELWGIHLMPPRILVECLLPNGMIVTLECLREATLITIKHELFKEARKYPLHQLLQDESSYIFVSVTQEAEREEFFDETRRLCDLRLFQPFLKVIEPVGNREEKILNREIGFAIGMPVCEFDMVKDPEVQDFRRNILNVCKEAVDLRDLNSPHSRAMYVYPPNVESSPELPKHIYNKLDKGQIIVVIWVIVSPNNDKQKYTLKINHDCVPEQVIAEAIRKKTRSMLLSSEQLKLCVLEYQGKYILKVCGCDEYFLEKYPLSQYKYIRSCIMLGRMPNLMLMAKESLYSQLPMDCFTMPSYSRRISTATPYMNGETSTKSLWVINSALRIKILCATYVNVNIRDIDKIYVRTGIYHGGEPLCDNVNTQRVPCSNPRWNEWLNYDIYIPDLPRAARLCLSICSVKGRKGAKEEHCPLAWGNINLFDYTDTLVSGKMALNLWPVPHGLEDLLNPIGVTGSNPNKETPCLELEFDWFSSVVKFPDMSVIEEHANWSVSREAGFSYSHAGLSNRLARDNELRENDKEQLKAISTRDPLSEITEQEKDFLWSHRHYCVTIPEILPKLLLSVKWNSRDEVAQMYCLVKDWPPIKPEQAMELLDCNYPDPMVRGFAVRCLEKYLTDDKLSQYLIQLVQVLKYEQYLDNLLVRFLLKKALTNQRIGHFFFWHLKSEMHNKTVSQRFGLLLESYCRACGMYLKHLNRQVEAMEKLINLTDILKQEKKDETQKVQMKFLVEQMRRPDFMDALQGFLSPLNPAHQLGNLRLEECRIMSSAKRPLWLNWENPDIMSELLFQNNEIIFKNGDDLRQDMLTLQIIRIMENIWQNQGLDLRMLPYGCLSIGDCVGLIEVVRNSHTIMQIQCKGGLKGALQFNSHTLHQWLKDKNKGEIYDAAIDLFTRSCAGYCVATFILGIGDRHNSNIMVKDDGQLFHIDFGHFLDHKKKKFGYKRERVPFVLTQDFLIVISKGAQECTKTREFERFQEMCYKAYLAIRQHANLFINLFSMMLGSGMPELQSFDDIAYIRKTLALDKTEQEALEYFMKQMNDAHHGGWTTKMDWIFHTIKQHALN
Experiment [15] shares this target. The conditions noted are these: at 1 µM.
Experiment [16] concerns the target T3, Phosphatidylinositol 4,5-bisphosphate 3-kinase catalytic subunit delta isoform (Homo sapiens) (UniProt O00329).
T3 sequence (whole entry): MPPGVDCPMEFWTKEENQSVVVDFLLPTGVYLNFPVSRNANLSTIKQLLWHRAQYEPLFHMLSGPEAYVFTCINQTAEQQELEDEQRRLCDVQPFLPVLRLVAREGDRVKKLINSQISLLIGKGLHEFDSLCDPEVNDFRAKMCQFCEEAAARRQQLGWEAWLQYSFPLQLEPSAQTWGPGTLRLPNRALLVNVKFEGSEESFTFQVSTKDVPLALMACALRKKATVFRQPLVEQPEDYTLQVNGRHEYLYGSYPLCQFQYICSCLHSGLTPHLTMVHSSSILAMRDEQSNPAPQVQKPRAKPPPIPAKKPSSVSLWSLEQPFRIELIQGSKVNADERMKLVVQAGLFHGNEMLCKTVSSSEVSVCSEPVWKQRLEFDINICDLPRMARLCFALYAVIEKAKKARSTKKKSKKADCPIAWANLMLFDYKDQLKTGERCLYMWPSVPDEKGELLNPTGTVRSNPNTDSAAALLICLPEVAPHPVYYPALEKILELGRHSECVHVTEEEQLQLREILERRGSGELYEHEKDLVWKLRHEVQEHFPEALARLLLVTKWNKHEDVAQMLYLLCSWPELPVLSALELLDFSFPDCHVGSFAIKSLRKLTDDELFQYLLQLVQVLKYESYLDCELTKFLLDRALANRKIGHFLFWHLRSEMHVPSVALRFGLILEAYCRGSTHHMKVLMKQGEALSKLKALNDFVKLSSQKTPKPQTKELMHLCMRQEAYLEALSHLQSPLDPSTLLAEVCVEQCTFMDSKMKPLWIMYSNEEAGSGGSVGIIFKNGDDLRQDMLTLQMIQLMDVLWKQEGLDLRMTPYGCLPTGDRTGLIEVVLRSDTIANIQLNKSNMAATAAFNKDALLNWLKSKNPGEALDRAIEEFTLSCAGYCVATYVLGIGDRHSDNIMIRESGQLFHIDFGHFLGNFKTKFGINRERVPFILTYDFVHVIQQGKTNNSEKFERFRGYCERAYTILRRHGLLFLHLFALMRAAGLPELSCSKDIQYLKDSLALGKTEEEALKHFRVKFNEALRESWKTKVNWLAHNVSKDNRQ
The note with it: at 0.1 µM.

For experiment [17], the target named is T3, Phosphatidylinositol 4,5-bisphosphate 3-kinase catalytic subunit delta isoform (Homo sapiens). The conditions noted are these: at 1 µM.
Experiment [18] addresses Phosphatidylinositol 4-kinase beta (Homo sapiens) (UniProt Q9UBF8). The conditions noted are these: at 0.1 µM.
Experiment [19] shares this target. The conditions noted are these: at 1 µM.
Experiment [20] deals with Sphingosine kinase 1 (Homo sapiens) (UniProt Q9NYA1). The note with it: at 0.1 µM.
Sphingosine kinase 1 (Homo sapiens), sequence (Q9NYA1 whole entry): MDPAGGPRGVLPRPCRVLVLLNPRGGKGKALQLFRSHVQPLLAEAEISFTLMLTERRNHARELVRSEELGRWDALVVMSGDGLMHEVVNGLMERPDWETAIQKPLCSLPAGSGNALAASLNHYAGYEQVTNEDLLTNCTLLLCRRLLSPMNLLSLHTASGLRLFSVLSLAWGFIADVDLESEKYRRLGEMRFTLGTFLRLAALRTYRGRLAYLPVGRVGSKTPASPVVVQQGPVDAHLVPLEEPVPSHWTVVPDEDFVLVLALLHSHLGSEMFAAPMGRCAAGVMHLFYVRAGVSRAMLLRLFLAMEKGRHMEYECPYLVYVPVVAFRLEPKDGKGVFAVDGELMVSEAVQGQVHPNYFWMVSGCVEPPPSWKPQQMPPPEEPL

SRSF protein kinase 1 (Homo sapiens), sequence (Q96SB4 whole entry): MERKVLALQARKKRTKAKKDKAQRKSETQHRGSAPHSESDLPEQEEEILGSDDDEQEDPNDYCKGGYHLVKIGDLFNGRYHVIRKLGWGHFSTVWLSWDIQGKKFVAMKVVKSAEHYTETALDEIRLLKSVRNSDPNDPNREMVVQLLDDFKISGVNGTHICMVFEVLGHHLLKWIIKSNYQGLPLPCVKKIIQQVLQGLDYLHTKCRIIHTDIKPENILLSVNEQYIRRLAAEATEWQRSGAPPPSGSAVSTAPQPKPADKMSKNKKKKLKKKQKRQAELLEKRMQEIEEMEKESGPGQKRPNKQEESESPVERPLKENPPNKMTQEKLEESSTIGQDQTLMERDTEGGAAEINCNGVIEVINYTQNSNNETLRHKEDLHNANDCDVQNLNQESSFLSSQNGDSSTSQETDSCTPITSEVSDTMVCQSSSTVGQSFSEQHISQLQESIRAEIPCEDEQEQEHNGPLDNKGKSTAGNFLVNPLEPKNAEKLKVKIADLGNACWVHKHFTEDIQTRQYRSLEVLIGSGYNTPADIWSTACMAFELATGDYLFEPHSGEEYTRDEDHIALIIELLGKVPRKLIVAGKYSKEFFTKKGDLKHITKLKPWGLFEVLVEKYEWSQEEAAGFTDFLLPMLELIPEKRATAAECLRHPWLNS
SRSF protein kinase 3 (Homo sapiens), sequence (Q9UPE1 whole entry): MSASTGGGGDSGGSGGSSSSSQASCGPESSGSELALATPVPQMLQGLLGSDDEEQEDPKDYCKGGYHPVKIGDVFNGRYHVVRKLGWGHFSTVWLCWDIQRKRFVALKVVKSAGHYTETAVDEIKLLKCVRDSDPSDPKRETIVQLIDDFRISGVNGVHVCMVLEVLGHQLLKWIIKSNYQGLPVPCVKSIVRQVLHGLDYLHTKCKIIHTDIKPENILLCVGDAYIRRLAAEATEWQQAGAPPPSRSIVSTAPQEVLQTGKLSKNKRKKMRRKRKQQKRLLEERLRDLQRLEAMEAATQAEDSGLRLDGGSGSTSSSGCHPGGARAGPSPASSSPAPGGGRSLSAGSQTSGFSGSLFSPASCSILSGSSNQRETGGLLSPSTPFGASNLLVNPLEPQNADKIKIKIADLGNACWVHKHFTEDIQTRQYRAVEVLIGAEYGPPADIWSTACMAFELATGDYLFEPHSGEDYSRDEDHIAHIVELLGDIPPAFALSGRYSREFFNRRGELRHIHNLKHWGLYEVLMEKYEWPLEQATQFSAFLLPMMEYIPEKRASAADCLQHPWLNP
Phosphatidylinositol 4-kinase beta (Homo sapiens), sequence (Q9UBF8 2-816 limits assumed): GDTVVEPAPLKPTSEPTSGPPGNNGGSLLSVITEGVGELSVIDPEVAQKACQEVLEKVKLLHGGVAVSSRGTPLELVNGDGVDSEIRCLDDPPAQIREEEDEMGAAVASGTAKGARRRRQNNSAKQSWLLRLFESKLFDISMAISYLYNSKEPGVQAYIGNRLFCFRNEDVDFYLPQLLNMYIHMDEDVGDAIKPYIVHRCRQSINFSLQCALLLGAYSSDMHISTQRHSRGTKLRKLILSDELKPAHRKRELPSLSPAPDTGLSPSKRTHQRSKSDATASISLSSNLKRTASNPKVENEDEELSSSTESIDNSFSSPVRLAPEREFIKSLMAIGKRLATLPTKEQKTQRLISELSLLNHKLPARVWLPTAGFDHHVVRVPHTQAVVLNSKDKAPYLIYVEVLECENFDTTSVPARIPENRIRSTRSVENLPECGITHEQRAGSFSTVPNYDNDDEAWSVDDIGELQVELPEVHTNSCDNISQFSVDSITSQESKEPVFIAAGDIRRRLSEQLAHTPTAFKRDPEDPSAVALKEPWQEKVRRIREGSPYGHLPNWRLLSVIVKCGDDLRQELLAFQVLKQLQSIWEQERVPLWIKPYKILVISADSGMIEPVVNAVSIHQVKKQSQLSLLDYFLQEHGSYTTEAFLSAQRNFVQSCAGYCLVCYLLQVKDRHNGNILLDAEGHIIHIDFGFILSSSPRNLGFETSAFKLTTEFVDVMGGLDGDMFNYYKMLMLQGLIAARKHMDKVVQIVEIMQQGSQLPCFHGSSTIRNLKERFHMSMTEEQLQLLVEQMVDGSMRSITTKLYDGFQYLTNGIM
Mitogen-activated protein kinase 3 (Homo sapiens), sequence (P27361 whole entry): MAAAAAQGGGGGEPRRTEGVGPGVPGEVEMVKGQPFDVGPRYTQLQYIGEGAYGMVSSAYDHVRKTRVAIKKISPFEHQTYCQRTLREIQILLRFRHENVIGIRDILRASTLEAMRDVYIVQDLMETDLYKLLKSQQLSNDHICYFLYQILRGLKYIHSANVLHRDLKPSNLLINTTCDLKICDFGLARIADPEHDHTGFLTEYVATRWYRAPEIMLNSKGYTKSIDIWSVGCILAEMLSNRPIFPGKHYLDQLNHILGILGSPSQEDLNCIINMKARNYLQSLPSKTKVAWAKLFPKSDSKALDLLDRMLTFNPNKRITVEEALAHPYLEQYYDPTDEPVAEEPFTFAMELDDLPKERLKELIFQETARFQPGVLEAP
Mitogen-activated protein kinase 14 (Homo sapiens), sequence (Q16539 whole entry): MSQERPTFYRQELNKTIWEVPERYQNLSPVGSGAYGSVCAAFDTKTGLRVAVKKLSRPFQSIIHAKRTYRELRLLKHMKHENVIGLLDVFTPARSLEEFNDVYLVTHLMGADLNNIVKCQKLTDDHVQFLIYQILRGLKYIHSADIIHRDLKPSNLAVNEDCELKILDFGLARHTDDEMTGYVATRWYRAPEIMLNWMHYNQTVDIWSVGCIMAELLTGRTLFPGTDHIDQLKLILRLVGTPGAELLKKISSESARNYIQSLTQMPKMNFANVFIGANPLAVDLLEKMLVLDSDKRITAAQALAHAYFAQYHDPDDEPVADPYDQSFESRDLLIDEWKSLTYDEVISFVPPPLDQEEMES

In the case of `COc1ccc(-c2nn3ncccc3c2-c2ccnc(Nc3ccc(F)c(F)c3)n2)cc1`, the inhibition was 6.78% in experiment [1]; -0.12% in experiment [2]; 3.15% in [3]; 33% in experiment [4]; 81% in experiment [5]; 11.9% in experiment [6]. The inhibition is 50.9% in experiment [7]; 0.5% in experiment [8]; 3.31% in experiment [9]; 4.66% in experiment [10]; 2.57% in [11]; -0.49% in experiment [12]. In addition, the inhibition in experiment [13] is 4.3%; in experiment [14], 4.28%; in [15], 3.75%; in [16] it was 1.6%; in experiment [17], 1.61%; in experiment [18], -1.35%. The inhibition in [19] was -6.41%; in experiment [20], -0.41%.

For `NS(=O)(=O)c1ccc(N/N=C2\C(=O)Nc3ccc(C(=O)NCc4ccncc4)cc32)cc1`, the inhibition in [1] is 26.3%; in experiment [2], -1.39%; in experiment [3], 2.17%; in experiment [4], 6.35%; in experiment [5], 6.05%; in experiment [6], 4.53%. The inhibition in [7] is 9.75%; in experiment [8] it was 1.65%; in experiment [9], 4.79%; in experiment [10], -1.11%; in experiment [11], 2.56%; in experiment [12], -1.11%. For the same molecule, the inhibition in [13] was 2.06%; in experiment [14], 0.9%; in [15], 0.8%; in [16] it was 0.21%; in [17], 0.37%; in experiment [18] it was -0.51%. Also, the values for the inhibition in experiment [19] and in experiment [20] were -0.17% and -0.37%, respectively.

`Fc1cccc(COc2ccc(Nc3ncncc3C#Cc3ccccc3)cc2Cl)c1`: the inhibition in [1] is 5.53%; in [2], -0.87%; in experiment [3], 0.58%; in [4], 6.33%; in [5], 11.6%; in experiment [6], 3.77%. Also, the inhibition in [7] was 8.28%; in [8] it was -1.02%; in experiment [9] it was 3.79%; in experiment [10], 2.17%; in experiment [11], 2.58%; in [12], -0.38%. Also, the inhibition turned out to be 3.43% in experiment [13]; 3.88% in experiment [14]; 2.67% in [15]; 1.53% in experiment [16]; 1.09% in experiment [17]; 1.02% in [18]. Moreover, the inhibition in experiment [19] was -1.52%; in experiment [20], 1.58%.

`Cn1c(-c2nonc2N)nc2cnccc21`: the inhibition is 3.9% in experiment [1]; -1.11% in experiment [2]; -2.32% in experiment [3]; 3.4% in experiment [4]; 6.34% in experiment [5]; 3.09% in experiment [6]. Moreover, the inhibition in experiment [7] was 0.59%; in [8], 2.23%; in [9] it was 2.42%; in [10] it was 2.62%; in experiment [11], 2.23%; in experiment [12], -3.06%. The inhibition is -4.33% in [13]; 1.04% in experiment [14]; 3.15% in [15]; 1.35% in experiment [16]; 1.72% in experiment [17]; 1.38% in experiment [18]. The results for the inhibition in experiment [19] and in experiment [20] were -3.7% and -0.45%, respectively.

Turning to `COc1c(C(N)=O)cc(-c2ccc(Cl)cc2)cc1-c1ccc(S(N)(=O)=O)cc1`, the inhibition in experiment [1] was 5.76%; in experiment [2] it was 2.9%; in experiment [3] it was 0.68%; in experiment [4] it was 8.26%; in experiment [5], 10.3%; in experiment [6], 4.78%. In addition, the inhibition in experiment [7] is 4.22%; in [8], 4.33%; in experiment [9], 6.61%; in [10], 4.27%; in [11] it was 5.43%; in experiment [12] it was -3.03%. The inhibition is -1.89% in [13]; 4.8% in [14]; 2.59% in experiment [15]; 0.32% in [16]; 1.67% in experiment [17]; 0.85% in [18]. For the same molecule, the inhibition in experiment [19] was found to be 3.11%; in experiment [20] it was 0.56%.

For `N#Cc1ccc2c(-c3ccnc(NC4CC4)n3)c(-c3ccc(F)cc3)nn2c1`, the inhibition was 1.27% in experiment [1]; -2.45% in experiment [2]; -1.38% in [3]; 75.4% in [4]; 84.2% in experiment [5]; 44.5% in experiment [6]. Besides, the inhibition is 74.8% in experiment [7]; 1.17% in experiment [8]; 0.18% in experiment [9]; 1% in [10]; 1.13% in [11]; -1.5% in [12]. The inhibition in experiment [13] is -2.4%; in experiment [14], 0.7%; in [15], 0.6%; in experiment [16], -0.45%; in [17], -0.14%; in experiment [18], -2.01%. Also, the inhibition was -0.71% in experiment [19] and 3.55% in experiment [20].

With `O=C1Nc2ccccc2/C1=C1\CCc2cc(O)ccc21`, the inhibition in [1] is 4.54%; in experiment [2], 0.01%; in experiment [3], -0.36%; in experiment [4], 4.38%; in experiment [5] it was 7.01%; in experiment [6], 4.9%. For the same molecule, the inhibition in [7] was 5.91%; in experiment [8] it was 3.43%; in experiment [9], 6.56%; in experiment [10] it was 4.33%; in [11], 4.17%; in [12], -1.97%. For the same molecule, the inhibition is -3.93% in [13]; 3.67% in experiment [14]; 6.82% in experiment [15]; 2.68% in experiment [16]; 5.45% in [17]; -5.42% in [18]. Besides, the inhibition in experiment [19] is -0.12%; in [20], 1.98%.
